# According to PubChem BioAssay (EPA / NIEHS):
# “And” between values parts separate entries of the source, which are not always exact repeats. Identical values can stand only once. Records with an inconclusive call do not appear. Some compounds were tested as several samples or in several runs, with calls that do not always agree. The source made the active and inactive calls. The calls were made as follows: active = hit-call score of the fitted dose curve at least 0.9, where 1 is the maximum; inconclusive = response in the unintended direction; inactive = score below 0.9.
# Columns and labels:
# [1] = biological target: human Leukotriene B4 Receptor 1 (LTB4-BLT1), LTB4R (gene 1241) (UniProt Q15722); test: NVS_GPCR_hLTB4_BLT1: NovaScreen (NVS) G Protein-Coupled Receptor Assay for human Leukotriene B4 Receptor 1 (LTB4-BLT1) (AID 2283271)
# Chain of human Leukotriene B4 Receptor 1 (LTB4-BLT1), LTB4R (gene 1241) (Q15722 whole entry, looked up): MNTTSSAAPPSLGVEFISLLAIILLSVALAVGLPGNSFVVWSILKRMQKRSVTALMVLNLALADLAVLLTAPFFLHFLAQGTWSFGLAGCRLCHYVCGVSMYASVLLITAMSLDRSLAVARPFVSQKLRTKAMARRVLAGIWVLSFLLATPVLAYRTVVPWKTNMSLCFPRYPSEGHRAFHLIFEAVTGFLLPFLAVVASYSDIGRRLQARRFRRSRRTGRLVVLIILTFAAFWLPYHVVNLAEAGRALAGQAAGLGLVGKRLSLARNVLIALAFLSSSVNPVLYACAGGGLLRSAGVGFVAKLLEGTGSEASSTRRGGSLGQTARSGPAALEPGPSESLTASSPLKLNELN
# In short: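 Radioligand displacement binding on receptor extracted from human neutrophils, cell-free, 1 h after dosing; filter-based scintillation counting. Primary screen in duplicate at 25 uM, actives retested in concentration-response up to 50 uM; loss of signal versus DMSO.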
# [2] = biological target: human Neurokinin, NK2 Receptor, TACR2 (gene 6865) (UniProt P21452); test: NVS_GPCR_hNK2: NovaScreen (NVS) G Protein-Coupled Receptor Assay for human Neurokinin, NK2 Receptor (AID 2283278);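 also: actives reduce bound radioligand signal relative to DMSO baseline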
# Chain of human Neurokinin, NK2 Receptor, TACR2 (gene 6865) (P21452 whole entry, looked up): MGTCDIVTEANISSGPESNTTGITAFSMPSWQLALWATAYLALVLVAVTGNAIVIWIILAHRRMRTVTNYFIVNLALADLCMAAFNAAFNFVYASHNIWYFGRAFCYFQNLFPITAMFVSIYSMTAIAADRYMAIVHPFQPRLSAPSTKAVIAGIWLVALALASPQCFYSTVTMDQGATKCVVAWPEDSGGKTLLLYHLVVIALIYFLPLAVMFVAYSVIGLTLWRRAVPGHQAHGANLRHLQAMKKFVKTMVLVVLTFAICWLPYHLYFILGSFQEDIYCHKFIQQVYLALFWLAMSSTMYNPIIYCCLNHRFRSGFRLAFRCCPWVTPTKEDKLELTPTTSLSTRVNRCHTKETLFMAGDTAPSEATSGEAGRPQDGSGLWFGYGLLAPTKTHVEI
# In short: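 Cell-free radioligand binding using receptor protein extracted from CHO cells; readings taken 4 hours after chemical dosing by filter-based scintillation counting. Primary screen ran single concentration (25 uM) in duplicate; actives followed up in concentration series, loss-of-signal versus DMSO baseline.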
# [3] = biological target: human Opioid Receptor Delta 1 (Opiate D1), OPRD1 (gene 4985) (UniProt P41143); test: NVS_GPCR_hOpiate_D1: NovaScreen (NVS) G Protein-Coupled Receptor Assay for human Opioid Receptor Delta 1 (Opiate D1) (AID 2283280)
# Chain of human Opioid Receptor Delta 1 (Opiate D1), OPRD1 (gene 4985) (P41143 whole entry, looked up): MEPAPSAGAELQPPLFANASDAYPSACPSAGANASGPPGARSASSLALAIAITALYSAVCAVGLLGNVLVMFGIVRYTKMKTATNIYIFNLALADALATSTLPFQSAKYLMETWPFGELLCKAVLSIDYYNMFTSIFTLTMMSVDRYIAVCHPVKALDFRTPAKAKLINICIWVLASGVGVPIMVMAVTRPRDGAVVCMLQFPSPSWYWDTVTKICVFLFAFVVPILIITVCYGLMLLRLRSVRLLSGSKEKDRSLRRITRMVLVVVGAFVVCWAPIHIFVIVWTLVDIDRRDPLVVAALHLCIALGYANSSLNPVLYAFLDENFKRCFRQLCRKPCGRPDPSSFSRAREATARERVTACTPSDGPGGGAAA
# In short: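 Radioligand displacement on membranes from CHO cells expressing the receptor, read by filter scintillation counting 1 h after dosing. Duplicate single-point screen at 25 uM, then concentration series for actives; loss of signal versus DMSO.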
# [4] = biological target: mouse Cholecystokinin, CCK1 Receptor (CCKA), Cckar (gene 12425) (UniProt O08786); test: NVS_GPCR_mCCKAPeripheral: NovaScreen (NVS) G Protein-Coupled Receptor Assay for mouse Cholecystokinin, CCK1 Receptor (CCKA) (AID 2283285)
# Chain of mouse Cholecystokinin, CCK1 Receptor (CCKA), Cckar (gene 12425) (O08786 whole entry, looked up): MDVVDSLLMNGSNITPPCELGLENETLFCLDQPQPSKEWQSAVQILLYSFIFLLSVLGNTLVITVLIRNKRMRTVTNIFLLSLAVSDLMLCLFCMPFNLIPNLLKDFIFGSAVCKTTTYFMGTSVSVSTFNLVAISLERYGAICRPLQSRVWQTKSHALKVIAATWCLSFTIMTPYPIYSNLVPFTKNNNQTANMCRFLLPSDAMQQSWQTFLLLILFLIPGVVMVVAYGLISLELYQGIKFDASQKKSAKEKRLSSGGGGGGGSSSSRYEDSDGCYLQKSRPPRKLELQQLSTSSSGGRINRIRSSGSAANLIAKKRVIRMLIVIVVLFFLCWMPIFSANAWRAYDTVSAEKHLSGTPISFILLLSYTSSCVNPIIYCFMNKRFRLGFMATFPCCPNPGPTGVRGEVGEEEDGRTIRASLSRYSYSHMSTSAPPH
# In short: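 Radioligand competitive displacement on mouse pancreatic membranes, 2 h incubation; filter-based scintillation counting, loss of signal versus DMSO. Single-concentration screen at 25 uM in duplicate, actives retested in concentration-response up to 50 uM.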
# [5] = biological target: human Purinergic Receptor P2Y, P2RY1 (gene 5028) (UniProt P47900); test: NVS_GPCR_hPY2: NovaScreen (NVS) G Protein-Coupled Receptor Assay for human Purinergic Receptor P2Y (AID 2283281)
# In short: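 Cell-free radioligand binding using U937-derived protein, 1 h after dosing, filter-based scintillation counting. Screened in duplicate at 25 uM; actives rerun as concentration-response up to 50 uM; loss of signal versus DMSO.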
# [6] = biological target: rat Adrenergic, Alpha 1, Non-selective Receptor (Adra1), Adra1a (gene 29412) (UniProt P43140); test: NVS_GPCR_rAdra1_NonSelective: NovaScreen (NVS) G Protein-Coupled Receptor Assay for rat Adrenergic, Alpha 1, Non-selective Receptor (Adra1) (AID 2283289)
# Chain of rat Adrenergic, Alpha 1, Non-selective Receptor (Adra1), Adra1a (gene 29412) (P43140 whole entry, looked up): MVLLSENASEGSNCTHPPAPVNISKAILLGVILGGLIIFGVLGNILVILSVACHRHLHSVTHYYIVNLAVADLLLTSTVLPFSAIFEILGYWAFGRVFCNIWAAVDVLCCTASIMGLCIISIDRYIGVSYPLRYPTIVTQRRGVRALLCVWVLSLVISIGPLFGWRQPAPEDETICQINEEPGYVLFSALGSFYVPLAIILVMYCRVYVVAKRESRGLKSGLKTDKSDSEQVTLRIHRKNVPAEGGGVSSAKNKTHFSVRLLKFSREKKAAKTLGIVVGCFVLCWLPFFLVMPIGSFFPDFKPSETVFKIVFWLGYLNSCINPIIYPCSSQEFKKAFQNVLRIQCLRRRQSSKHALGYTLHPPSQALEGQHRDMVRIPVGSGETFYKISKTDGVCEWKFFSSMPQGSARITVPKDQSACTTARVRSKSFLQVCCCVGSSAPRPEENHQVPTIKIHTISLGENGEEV
# In short: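 Rat forebrain membranes; radioligand displacement read by filter-based scintillation counting 1 h after dosing. Primary screen in duplicate at 25 uM; hits (e.g. ≥30% inhibition) rerun as concentration–response to 50 uM max. Fitted versus DMSO.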
# [7] = biological target: Neuropeptide Y receptor type 2 (Homo sapiens) (UniProt P49146); test: NVS_GPCR_hNPY2: NovaScreen (NVS) G Protein-Coupled Receptor Assay for human Neuropeptide Receptor Y2 (NPY2) (AID 2283277)
# Chain of Neuropeptide Y receptor type 2 (Homo sapiens) (P49146 whole entry, looked up): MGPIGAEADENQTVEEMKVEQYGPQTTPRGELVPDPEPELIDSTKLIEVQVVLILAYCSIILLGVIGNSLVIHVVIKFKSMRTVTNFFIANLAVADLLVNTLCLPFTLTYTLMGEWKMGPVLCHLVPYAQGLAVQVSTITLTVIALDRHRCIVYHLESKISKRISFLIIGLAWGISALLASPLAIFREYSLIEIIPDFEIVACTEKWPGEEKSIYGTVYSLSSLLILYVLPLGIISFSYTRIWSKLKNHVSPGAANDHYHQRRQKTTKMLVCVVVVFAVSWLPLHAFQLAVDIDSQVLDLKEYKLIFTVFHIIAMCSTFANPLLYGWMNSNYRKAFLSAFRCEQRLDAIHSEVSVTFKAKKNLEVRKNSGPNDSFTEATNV
# In short: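 Radioligand binding on membranes extracted from SK-N-MC cells, cell-free, read 1 h after dosing by filter-based scintillation counting. Loss of signal vs DMSO. Primary screen in duplicate at 25 uM; actives followed up in concentration-response up to 50 uM.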
# [8] = biological target: human Thromboxane A2 Receptor (TXA2), TBXA2R (gene 6915) (UniProt P21731); test: NVS_GPCR_hTXA2: NovaScreen (NVS) G Protein-Coupled Receptor Assay for human Thromboxane A2 Receptor (TXA2) (AID 2283282);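 also: actives reduce bound radioligand signal relative to DMSO baseline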
# Chain of human Thromboxane A2 Receptor (TXA2), TBXA2R (gene 6915) (P21731 whole entry, looked up): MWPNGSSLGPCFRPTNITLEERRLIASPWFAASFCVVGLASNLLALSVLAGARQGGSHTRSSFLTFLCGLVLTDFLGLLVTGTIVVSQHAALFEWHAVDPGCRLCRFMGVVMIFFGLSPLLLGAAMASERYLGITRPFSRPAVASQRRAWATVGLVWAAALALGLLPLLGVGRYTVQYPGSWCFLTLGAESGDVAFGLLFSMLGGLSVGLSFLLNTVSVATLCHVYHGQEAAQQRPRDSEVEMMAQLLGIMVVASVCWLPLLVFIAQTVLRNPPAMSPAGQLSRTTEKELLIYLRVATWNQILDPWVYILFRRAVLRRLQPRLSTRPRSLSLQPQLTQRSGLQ
# In short: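 Human platelet-derived receptor preparation incubated with test chemical and radiolabelled ligand for 1 hour, cell-free. Bound label was separated by filtration and counted; displacement relative to DMSO controls gave activity, screened at 25 uM, then titrated.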
# [9] = biological target: Muscarinic acetylcholine receptor M1 (Homo sapiens) (UniProt P11229); test: NVS_GPCR_hM1: NovaScreen (NVS) G Protein-Coupled Receptor Assay for human Muscarinic, M1 Receptor (AID 2283270)
# Chain of Muscarinic acetylcholine receptor M1 (Homo sapiens) (P11229 whole entry, looked up): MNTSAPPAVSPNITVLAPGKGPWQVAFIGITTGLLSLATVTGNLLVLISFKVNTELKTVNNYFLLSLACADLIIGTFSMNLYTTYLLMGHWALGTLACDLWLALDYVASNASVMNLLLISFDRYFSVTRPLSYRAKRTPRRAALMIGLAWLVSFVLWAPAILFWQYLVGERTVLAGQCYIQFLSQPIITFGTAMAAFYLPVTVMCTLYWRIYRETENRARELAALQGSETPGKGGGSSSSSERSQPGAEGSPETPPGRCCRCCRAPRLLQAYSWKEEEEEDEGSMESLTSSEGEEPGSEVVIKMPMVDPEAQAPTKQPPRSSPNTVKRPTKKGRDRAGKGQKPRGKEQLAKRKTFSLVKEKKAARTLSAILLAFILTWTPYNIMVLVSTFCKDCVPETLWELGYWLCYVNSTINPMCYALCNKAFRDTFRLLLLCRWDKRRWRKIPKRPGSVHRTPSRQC
# In short: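 Cell-free radioligand displacement using membrane protein extracted from CHO cells, read by filter-based scintillation counting 1 h after dosing. Loss of bound signal fitted versus DMSO; primary screen single concentration 25 uM in duplicate, actives followed by concentration series.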
# [10] = biological target: Muscarinic acetylcholine receptor M3 (Homo sapiens) (UniProt P20309); test: NVS_GPCR_hM3: NovaScreen (NVS) G Protein-Coupled Receptor Assay for human Muscarinic, M3 Receptor (AID 2283272)
# Chain of Muscarinic acetylcholine receptor M3 (Homo sapiens) (P20309 whole entry, looked up): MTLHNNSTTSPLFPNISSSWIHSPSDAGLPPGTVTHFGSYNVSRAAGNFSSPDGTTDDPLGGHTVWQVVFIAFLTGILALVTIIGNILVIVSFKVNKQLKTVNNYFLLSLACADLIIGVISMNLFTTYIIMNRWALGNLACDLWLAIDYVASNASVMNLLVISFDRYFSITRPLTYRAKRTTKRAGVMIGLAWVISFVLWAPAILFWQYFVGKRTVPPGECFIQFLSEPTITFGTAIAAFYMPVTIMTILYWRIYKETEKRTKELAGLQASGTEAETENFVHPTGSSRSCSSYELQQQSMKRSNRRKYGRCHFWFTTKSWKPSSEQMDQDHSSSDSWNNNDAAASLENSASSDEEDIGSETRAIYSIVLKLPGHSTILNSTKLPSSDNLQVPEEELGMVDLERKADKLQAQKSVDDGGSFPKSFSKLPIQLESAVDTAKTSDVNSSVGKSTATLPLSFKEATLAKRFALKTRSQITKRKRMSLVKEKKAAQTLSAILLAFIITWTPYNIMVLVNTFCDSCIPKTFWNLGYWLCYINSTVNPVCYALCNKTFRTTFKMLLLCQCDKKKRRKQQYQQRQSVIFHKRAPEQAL
# In short: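 Radioligand displacement binding on human M3 receptor in CHO-derived membranes, 1 h incubation, filter-based scintillation counting. Primary screen in duplicate at 25 uM; actives followed up in concentration series; loss of signal versus DMSO.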
# [11] = biological target: Muscarinic acetylcholine receptor M2 (Homo sapiens) (UniProt P08172); test: NVS_GPCR_hM2: NovaScreen (NVS) G Protein-Coupled Receptor Assay for human Muscarinic, M2 Receptor (AID 2283273)
# In short: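 CHO membrane prep, radioligand + test compound, 1 h; filtration, scintillation count. Screen 25 uM duplicate → conc. series for actives. Readout: decrease in binding vs DMSO control.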
# [12] = biological target: human Muscarinic, M4 Receptor, CHRM4 (gene 1132) (UniProt P08173); test: NVS_GPCR_hM4: NovaScreen (NVS) G Protein-Coupled Receptor Assay for human Muscarinic, M4 Receptor (AID 2283274)
# Chain of human Muscarinic, M4 Receptor, CHRM4 (gene 1132) (P08173 whole entry, looked up): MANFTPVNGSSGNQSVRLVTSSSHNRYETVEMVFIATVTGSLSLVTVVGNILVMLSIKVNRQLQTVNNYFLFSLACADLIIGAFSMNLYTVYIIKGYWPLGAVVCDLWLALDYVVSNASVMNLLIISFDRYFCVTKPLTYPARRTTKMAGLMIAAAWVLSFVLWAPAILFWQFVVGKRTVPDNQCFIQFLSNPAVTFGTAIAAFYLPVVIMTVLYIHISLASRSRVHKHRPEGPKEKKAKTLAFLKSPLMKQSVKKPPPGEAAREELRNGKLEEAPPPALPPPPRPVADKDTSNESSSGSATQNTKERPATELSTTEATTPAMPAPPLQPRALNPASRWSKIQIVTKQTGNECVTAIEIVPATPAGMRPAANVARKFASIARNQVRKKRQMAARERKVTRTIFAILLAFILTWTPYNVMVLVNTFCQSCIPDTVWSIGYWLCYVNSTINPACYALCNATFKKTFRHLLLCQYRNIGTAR
# In short: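 Cell-free radioligand displacement using CHO-derived human M4 receptor protein, 1 h after dosing; bound radioactivity by filtration and scintillation counting. Primary screen single 25 uM duplicate, actives followed in concentration series.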
# [13] = tested on: rabbit Platelet Activating Factor Receptor (PAF), gene 100354046; test: NVS_GPCR_rabPAF: NovaScreen (NVS) G Protein-Coupled Receptor Assay for rabbit Platelet Activating Factor Receptor (PAF) (AID 2283287)
# In short: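 Rabbit platelet membrane preparation; radioligand displacement read by filter-based scintillation counting 1 h after dosing, loss of signal versus DMSO. Primary screen in duplicate at 25 uM, actives followed up in concentration series.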
# [14] = biological target: D(1A) dopamine receptor (Homo sapiens) (UniProt P21728); test: NVS_GPCR_hDRD1: NovaScreen (NVS) G Protein-Coupled Receptor Assay for human Dopamine Receptor D1 (DRD1) (AID 2283269)
# Chain of D(1A) dopamine receptor (Homo sapiens) (P21728 whole entry, looked up): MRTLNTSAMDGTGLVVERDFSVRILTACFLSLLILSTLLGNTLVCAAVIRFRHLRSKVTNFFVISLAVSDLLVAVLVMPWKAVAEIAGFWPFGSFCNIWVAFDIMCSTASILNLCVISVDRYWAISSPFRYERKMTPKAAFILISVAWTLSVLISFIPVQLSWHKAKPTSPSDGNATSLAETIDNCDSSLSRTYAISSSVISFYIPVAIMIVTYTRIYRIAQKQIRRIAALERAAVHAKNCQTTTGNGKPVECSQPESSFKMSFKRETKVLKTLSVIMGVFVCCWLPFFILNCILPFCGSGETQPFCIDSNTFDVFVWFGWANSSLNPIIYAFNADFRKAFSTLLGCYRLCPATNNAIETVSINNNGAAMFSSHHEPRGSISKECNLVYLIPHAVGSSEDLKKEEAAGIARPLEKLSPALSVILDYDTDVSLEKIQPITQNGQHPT
# In short: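 Cell-free competition with radioligand, filter-trapped and scintillation-counted 1 h post-dose, using HEK293-derived human D1 preparation. Duplicate single-point testing at 25 uM first, then concentration series for actives; DMSO served as baseline, loss-of-signal scored.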
structure (smiles),measurement,setting,value
CCCN(CCOc1c(Cl)cc(Cl)cc1Cl)C(=O)n1ccnc1,outcome,[1],inactive
same,outcome,[2],inactive
same,outcome,[3],inactive
same,AC50,[4],10.5 µM (active)
CC(C)(C)C(O)C(Oc1ccc(Cl)cc1)n1cncn1 (centres undefined),outcome,[5],inactive
CC(C)OC(=O)Nc1cccc(Cl)c1,AC50,[4],15.7 µM (active)
same,outcome,[6],inactive
O=C(O)C(F)(F)C(F)(F)C(F)(F)C(F)(F)C(F)(F)C(F)(F)C(F)(F)F,AC50,[1],35.2 µM (active)
same,outcome,[7],inactive
same,outcome,[2],inactive
same,outcome,[3],inactive
same,AC50,[8],9.44 µM (active)
same,outcome,[8],inactive
CCc1ccc(C(=O)NN(C(=O)c2cc(C)cc(C)c2)C(C)(C)C)cc1,outcome,[9],inactive
same,outcome,[1],inactive
same,AC50,[10],0.194 µM (active)
same,AC50,[11],0.152 µM (active)
same,outcome,[12],inactive
CC[C@H](C)[C@H]1O[C@]2(C=C[C@@H]1C)C[C@@H]1C[C@@H](C/C=C(\C)[C@@H](O[C@H]3C[C@H](OC)[C@@H](O[C@H]4C[C@H](OC)[C@@H](O)[C@H](C)O4)[C@H](C)O3)[C@@H](C)/C=C/C=C3\CO[C@@H]4[C@H](O)C(C)=C[C@@H](C(=O)O1)[C@]34O)O2 (tested in a mixture with another compound),AC50,[2],6.9 µM (active)
[2H]C1([2H])[n+]2ccccc2-c2cccc[n+]2C1([2H])[2H],AC50,[9],12.9 µM (active)
same,AC50,[10],4.96 µM (active)
same,outcome,[13],inactive
ClC1C(Cl)C(Cl)C(Cl)C(Cl)C1Cl (centres undefined),outcome,[6],inactive
CCOC1Oc2ccc(OS(C)(=O)=O)cc2C1(C)C (centres undefined),outcome,[7],inactive
CCOc1nc(NC)nc(NC(=O)NS(=O)(=O)c2ccccc2C(=O)OC)n1,outcome,[13],inactive
CCS(=O)(=O)c1cccnc1S(=O)(=O)NC(=O)Nc1nc(OC)cc(OC)n1,outcome,[13],inactive
N#Cc1c(Cl)c(Cl)c(Cl)c(C#N)c1Cl,AC50,[14],15.5 µM (active)
CCOCN(C(=O)CCl)c1c(C)cccc1CC,outcome,[12],inactive
same,AC50,[13],15.2 µM (active)
Oc1cc(Cl)ccc1Oc1ccc(Cl)cc1Cl,AC50,[14],25 µM (active)
same,outcome,[14],inactive
same,outcome,[12],inactive
same,AC50,[2],25.5 µM (active)
same,AC50,[3],10.7 µM (active) and 25.5 µM (active) and 9.39 µM (active)
same,outcome,[3],inactive
same,AC50,[4],25.5 µM (active) and 38.4 µM (active)
same,outcome,[4],inactive
O=C(O)CCCOc1ccc(Cl)cc1Cl,outcome,[9],inactive
same,AC50,[13],15.8 µM (active)
